Measurements published in PubChem BioAssay (Tox21).
Inconclusive results are not listed. Entries that show only a call come without a potency. A number with no mark means an inactive call. Active and inactive are the calls of the source. Calls follow the shape of the dose curve; as a rule, active = well fitted curve in the direction sought with a large enough effect in the repeat runs; inconclusive = weak or mixed curves; inactive = no such curve, though single readings can be large; an effect the other way counts as inactive or inconclusive.

Legend:
[1] = A CellTox Green Cytotoxicity Assay to monitor cytotoxicity in HEK293 cells - 40 hour (AID 1224871); also: nearly all actives have a fitted effect of over 45% in size; also: potency is read from the fitted curve at half-maximal effect
How it was run: (§1)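 Seeding of HEK293 cells together with cytotoxicity dye preceded a 5 h incubation at 37 C/5% CO2. Test compounds in DMSO were then added and fluorescence monitored across 40 h.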

[2] = qHTS RealTime-Glo MT Cell Viability Assay in HEK293 cells - 16 hour (AID 1224872); also: top concentration of the series differs between compounds; nearly all actives have a fitted effect of over 50% in size
How it was run: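 Assay medium contained NanoLuc luciferase plus cell-permeant prosubstrate, added with HEK293 cells at 600 cells/well. After 5 h at 37 C/5% CO2 compounds were added; plates stayed at 37 C for 40 h with serial luminescence reads.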

[3] = qHTS RealTime-Glo MT Cell Viability Assay in HepG2 cells - 8 hour (AID 1224873); also: nearly all actives have a fitted effect of over 55% in size
How it was run: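 Real-time viability: cells seeded at 600 per well together with NanoLuc and cell-permeant prosubstrate, compounds added after 5 h incubation. Luminescence tracked at 0, 8, 16, 24, 32 and 40 h of exposure.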

[4] = A CellTox Green Cytotoxicity Assay to monitor cytotoxicity in HepG2 cells - 16 hour (AID 1224876); also: nearly all actives have a fitted effect of over 45% in size
How it was run: (§2)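 Nonlytic assay: viable cells exclude the dye, so fluorescence scales with cell death. HepG2 at 600 cells/well, compounds added after 5 h, signal read across 40 h.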

[5] = qHTS RealTime-Glo MT Cell Viability Assay in HepG2 cells - 32 hour (AID 1224877); also: nearly all actives have a fitted effect of over 55% in size
How it was run: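 qHTS, HepG2, 600 cells/well, RealTime-Glo (NanoLuc + prosubstrate) added with cells; 5 h preincubation; DMSO compound addition; 37 C; luminescence at 0/8/16/24/32/40 h.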

[6] = A CellTox Green Cytotoxicity Assay to monitor cytotoxicity in HepG2 cells - 24 hour (AID 1224878); also: nearly all actives have a fitted effect of over 45% in size
How it was run: as §2

[7] = A CellTox Green Cytotoxicity Assay to monitor cytotoxicity in HepG2 cells - 40 hour (AID 1224879); also: nearly all actives have a fitted effect of over 40% in size
How it was run: as §2

[8] = A CellTox Green Cytotoxicity Assay to monitor cytotoxicity in HEK293 cells - 24 hour (AID 1224875); also: nearly all actives have a fitted effect of over 45% in size; also: potency is read from the fitted curve at half-maximal effect
How it was run: as §1

[9] = qHTS RealTime-Glo MT Cell Viability Assay in HEK293 cells - 0 hour (AID 1224880)
How it was run: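 Tox21 screen in HEK293 using RealTime-Glo MT chemistry, with cells and reagent co-dispensed. Luminescence proportional to viable cell number was captured at intervals during 40 h compound exposure at 37 C.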

SMILES	Potency [1]	Potency [2]	Potency [3]	Potency [4]	Potency [5]	Potency [6]	Potency [7]	Potency [8]	outcome [9]
C[C@]1(O)CC[C@H]2[C@@H]3CCC4=CC(=O)CC[C@]4(C)[C@@]3(F)[C@@H](O)C[C@@]21C	inactive	inactive	inactive	inactive	inactive	inactive	inactive		
CCOC(=O)NC(=S)Nc1ccccc1NC(=S)NC(=O)OCC	inactive	inactive	inactive	inactive		inactive		inactive	inactive
O=C(Nc1ccccc1)c1ccccc1I	inactive	inactive	inactive	inactive	inactive	inactive	inactive	inactive	inactive
N#CCBr	inactive	inactive	inactive	inactive		inactive	inactive	inactive	inactive
CNNC	inactive	inactive	inactive		inactive	inactive	inactive		inactive
COP(N)(=S)Oc1ccccc1C(=O)OC(C)C (stereo not drawn)	inactive	inactive	inactive	inactive	inactive	inactive	inactive	inactive	inactive
COC(=O)C(c1ccccc1)C1CCCCN1 (stereo not drawn)	inactive	inactive	inactive	inactive	inactive	inactive	inactive	inactive	inactive
Nc1n[nH]c(N)n1	inactive	inactive	inactive	inactive		inactive	inactive	inactive	inactive
CN1C[C@@H](NS(=O)(=O)N(C)C)C[C@@H]2c3cccc4c3c(cn4C)C[C@H]21	inactive	inactive	inactive	inactive	inactive	inactive	inactive	inactive	inactive
CC(C)(C)C(=O)C(Oc1ccc(Cl)cc1)n1cncn1 (stereo not drawn)	inactive	inactive	inactive	inactive	inactive	inactive	inactive	inactive	inactive
O=NN1CCN(N=O)CC1	inactive	inactive	inactive	inactive	inactive	inactive	inactive	inactive	inactive
CC(C=O)Cc1ccc2c(c1)OCO2 (stereo not drawn)	inactive	inactive	inactive	inactive	inactive	inactive	inactive		inactive
Nc1cnn(-c2ccccc2)c(=O)c1Cl	inactive	inactive	inactive	inactive	inactive	inactive	inactive		inactive
CC(Oc1ccc(Oc2ncc(C(F)(F)F)cc2Cl)cc1)C(=O)O (stereo not drawn)	inactive	inactive	inactive	inactive	inactive	inactive		inactive	inactive
C1CCC(C2CCCCC2)CC1	inactive	inactive	inactive	inactive	inactive	inactive	inactive	inactive	inactive
O=C(CCN1CC1)OCC(CO)(COC(=O)CCN1CC1)COC(=O)CCN1CC1	inactive	inactive	inactive		inactive	inactive	inactive	inactive	inactive
CCC/C(=N\OCC)C1=C(O)CC(CC(C)SCC)CC1=O (stereo not drawn)	inactive	inactive	inactive	inactive		inactive	inactive		inactive
O=[N+]([O-])c1cc(Cl)c(Cl)c(Cl)c1	21.7 µM (active)	inactive	inactive	inactive		inactive	inactive	21.7 µM (active)	inactive
CCN(CC)C(=O)[C@@H]1C=C2c3cccc4[nH]cc(c34)C[C@H]2N(C)C1	inactive	inactive	inactive		inactive	inactive	inactive	inactive	inactive
CCC#N	inactive	inactive	inactive	inactive		inactive	inactive	inactive	inactive
CC(Cl)(Cl)[N+](=O)[O-]	inactive	inactive	inactive	inactive	inactive	inactive	inactive		inactive
CNCC(=O)c1ccc(O)c(O)c1	inactive	inactive	inactive	inactive	inactive	inactive	inactive	inactive	inactive
COc1cc2c(cc1OC)[C@@]13CCN4CC5=CCO[C@H]6CC(=O)N2[C@H]1[C@H]6[C@H]5C[C@H]43	inactive	inactive	inactive	inactive	inactive	inactive	inactive	inactive	inactive
CC(C)CC#N	inactive	inactive	inactive	inactive		inactive	inactive		inactive
CCOC(=O)C(c1c(O)c2ccccc2oc1=O)c1c(O)c2ccccc2oc1=O	inactive	inactive	inactive		inactive	inactive	inactive	inactive	
